Results taken from the supplement of paper PMC10646978.
± gives the standard deviation.

Tests used:
Settings in all cases: modulator concentration 10 µM
[1] = tested on: RAW-Dual (murine macrophage reporter line); assay: NF-kB reporter (SEAP) activity fold change vs agonist alone; higher = enhanced NF-kB activity
Method in brief: (§1)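 RAW-Dual murine macrophage reporter cells were plated at 50 000 per well in 384-well plates, pin-transferred compound to 10 μM final, and pre-incubated for 1 hour at 37 °C before a PRR agonist was added and the cells incubated overnight. NF-κB activity was read from supernatant SEAP with QUANTI-Blue at 620 nm absorbance, and IRF activity from Lucia luciferase with QUANTI-Luc by luminescence. Each signal was expressed as fold change by dividing by the mean agonist-only control on the same plate. Two replicate plates were averaged, with errors obtained by propagation.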

[2] = tested on: RAW-Dual (murine macrophage reporter line); assay: IRF reporter (Lucia luciferase) activity fold change vs agonist alone; higher = enhanced IRF activity
Method in brief: as §1

[3] = tested on: RAW-Dual (murine macrophage reporter line); assay: viability score (confluency relative to resting cells, overnight) (fraction); higher = more viable, active = viable (0.7 or more)
Method in brief: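 RAW-Dual macrophages in 384-well plates were incubated overnight with compound, final concentration 10 μM. Confluency images from IncuCyte were processed in IncuCyte software into two masks covering all imaged wells. The viability score is each well's confluency relative to resting cells, and a compound met the cutoff when both masks exceeded 70% of resting cells.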

[4] = agonist: CpG ODN 1826 0.5 ug/mL

Structure (SMILES)	NF-kB reporter [1, 4]	NF-kB reporter ([1]; agonist: LPS 0.1 ug/mL)	NF-kB reporter ([1]; agonist: MPLA […])	IRF reporter ([2]; agonist: 3'3'-cGAMP 10 ug/mL)	IRF reporter ([2]; agonist: LPS 0.1 ug/mL)	IRF reporter ([2]; agonist: MPLA […])	viability score [3]
Fc1ccc(Nc2nc(NN=Cc3ccccc3F)nc(N3CCCCC3)n2)cc1	1.41 ± 0.13	0.987 ± 0.12	1.02 ± 0.096	1.16 ± 0.081	1.26 ± 0.18	1.74 ± 0.28	1.01 (active)
O=C(COC(=O)c1ccc2ccccc2n1)c1ccc(Br)cc1	0.988 ± 0.16	1.05 ± 0.11	1.06 ± 0.14	0.972 ± 0.033	1.29 ± 0.25	1.42 ± 0.26	1 (active)
CCN(CC)CCOC(=O)C(Cc1cccc2ccccc12)CC1CCCO1.O=C(O)C(=O)O (stereo not given)	0.672 ± 0.21	1.05 ± 0.061	0.998 ± 0.11	0.491 ± 0.026	1.12 ± 0.2	1.27 ± 0.13	0.977 (active)
CCN[C@H]1CN(CCCOC)S(=O)(=O)c2sc(S(N)(=O)=O)cc21	1.01 ± 0.12	1.04 ± 0.059	0.975 ± 0.05	1.03 ± 0.067	0.913 ± 0.042	1 ± 0.12	1 (active)
CCOC(=O)C1=C(C)NC(=S)NC1c1ccccc1OCc1ccccc1 (stereo not given)	0.862 ± 0.069	1.05 ± 0.063	0.965 ± 0.058	0.679 ± 0.09	1.25 ± 0.22	1.03 ± 0.087	1.01 (active)
COC(=O)C1=C(C)NC(C)=C(C(=O)OCC(C)C)C1c1ccccc1[N+](=O)[O-] (stereo not given)	0.884 ± 0.092	0.81 ± 0.05	0.748 ± 0.075	0.371 ± 0.017	0.783 ± 0.066	0.562 ± 0.052	0.923 (active)
Cc1cc(OCC(=O)NCCn2nc(C3CC3)ccc2=O)cc(C)c1Cl	0.861 ± 0.2	1 ± 0.055	1.01 ± 0.064	0.956 ± 0.039	0.823 ± 0.14	1.01 ± 0.26	0.778 (active)
CO[C@@]12[C@H](COC(N)=O)C3=C(C(=O)C(C)=C(N)C3=O)N1C[C@@H]1N[C@@H]12	2.4 ± 0.14	1.47 ± 0.1	2.16 ± 0.18	1.21 ± 0.069	1.42 ± 0.099	1.24 ± 0.24	0.644 (inactive)
CNC(=NC#N)NCCSCc1nc[nH]c1C	0.952 ± 0.073	0.94 ± 0.11	1.03 ± 0.16	1.01 ± 0.032	1.21 ± 0.14	1.36 ± 0.16	1.03 (active)
Cc1occc1C(=O)Nc1ccc([N+](=O)[O-])cc1Cl	0.88 ± 0.079	0.851 ± 0.066	0.898 ± 0.026	1.02 ± 0.088	0.931 ± 0.12	0.874 ± 0.2	0.995 (active)
Br.O=S(=O)(c1ccc(-c2csc(Nc3ccc(Br)cc3)n2)cc1)N1CCCCC1	0.859 ± 0.072	1.08 ± 0.088	0.988 ± 0.034	0.938 ± 0.16	1.01 ± 0.042	0.926 ± 0.11	1 (active)
O=C(CCCn1nc(-c2ccc(F)cc2)ccc1=O)Nc1cc(Cl)ccc1Cl	1.01 ± 0.16	1.06 ± 0.091	0.989 ± 0.11	1.06 ± 0.066	1.03 ± 0.076	1.11 ± 0.18	1.02 (active)
Cc1ccc(OCCCOc2cccc3cccnc23)c(C)c1	0.854 ± 0.11	1.1 ± 0.073	1.62 ± 0.11	0.932 ± 0.07	1.26 ± 0.14	2.82 ± 0.39	0.895 (active)
O=C(Cn1cc(S(=O)(=O)c2ccc(F)cc2)c2ccccc21)N1CCCCCC1	0.825 ± 0.12	0.902 ± 0.073	1.02 ± 0.055	0.847 ± 0.071	1.2 ± 0.19	1.3 ± 0.48	0.972 (active)
C=Cc1c(C)c2cc3nc(cc4[nH]c(cc5nc(cc1[nH]2)C(C)=C5CCC(=O)O)c(CCC(=O)OC)c4C)[C@@]1(C)C3=CC=C(C(=O)OC)[C@H]1C(=O)OC	0.419 ± 0.077	0.077 ± 0.012	0.123 ± 0.0057	0.0175 ± 0.0038	0.0424 ± 0.018	0.0518 ± 0.015	0.344 (inactive)
CCOC(=O)c1c(C)nn(C2CCCCC2)c1N	1.1 ± 0.1	1.02 ± 0.049	1.09 ± 0.099	0.954 ± 0.044	1.2 ± 0.075	1.37 ± 0.12	1.02 (active)
O=C1C(CCS(=O)c2ccccc2)C(=O)N(c2ccccc2)N1c1ccccc1 (stereo not given)	0.833 ± 0.042	0.955 ± 0.076	0.954 ± 0.056	1.01 ± 0.068	1.22 ± 0.2	1.31 ± 0.44	1.02 (active)
N#CC1=C(NC(=S)NC(=O)c2ccccc2)c2ccccc2CC12CCCCC2	0.818 ± 0.096	0.577 ± 0.12	1.08 ± 0.085	1.76 ± 0.18	1.41 ± 0.098	1.73 ± 0.18	0.877 (active)

Structure (SMILES)	NF-kB reporter [1, 4]	NF-kB reporter ([1]; agonist: LPS 0.1 ug/mL)	NF-kB reporter ([1]; agonist: MPLA […])	IRF reporter ([2]; agonist: 3'3'-cGAMP 10 ug/mL)	IRF reporter ([2]; agonist: LPS 0.1 ug/mL)	IRF reporter ([2]; agonist: MPLA […])	viability score [3]
O=C(O)CC(c1ccccc1)N1C(=O)c2ccccc2C1=O (stereo not given)	0.999 ± 0.17	1.04 ± 0.13	0.963 ± 0.11	0.976 ± 0.044	1.24 ± 0.22	1.3 ± 0.21	1 (active)
CC(Oc1ccccc1)C(=O)NC1CC(C)(C)NC(C)(C)C1 (stereo not given)	0.76 ± 0.059	0.966 ± 0.085	1.06 ± 0.1	0.993 ± 0.045	1.26 ± 0.079	1.35 ± 0.14	1.02 (active)
COc1ccc(C(=O)Nc2cccc([N+](=O)[O-])c2)cc1I	1.03 ± 0.083	1.01 ± 0.071	0.95 ± 0.081	0.801 ± 0.037	1.02 ± 0.13	1.04 ± 0.23	0.997 (active)
C#CCOC(=O)CCCC(=O)Nc1ccc([N+](=O)[O-])cc1Cl	0.957 ± 0.066	1.01 ± 0.067	0.975 ± 0.062	1.01 ± 0.036	1.59 ± 0.11	1.3 ± 0.21	0.999 (active)
Brc1ccc(CN2C3=NCCCN3c3ccccc32)cc1.Cl	0.263 ± 0.023	0.826 ± 0.054	1.34 ± 0.092	0.735 ± 0.089	0.984 ± 0.049	0.905 ± 0.11	0.96 (active)
NC(Cc1cc(I)c(Oc2cc(I)c(O)c(I)c2)c(I)c1)C(=O)O (stereo not given)	0.948 ± 0.23	0.984 ± 0.098	0.94 ± 0.073	0.901 ± 0.036	1.18 ± 0.2	1.12 ± 0.14	1 (active)
CC(C)n1cnc(S(=O)(=O)N2CCC(S(=O)(=O)Cc3ccccc3)CC2)c1	0.891 ± 0.05	0.891 ± 0.072	1.02 ± 0.055	1.06 ± 0.062	1.3 ± 0.3	1.37 ± 0.34	1 (active)
CC12CCC3c4ccc(O)cc4CCC3C1CC(O)C2O (stereo not given)	1.17 ± 0.28	1.28 ± 0.075	1.24 ± 0.093	0.596 ± 0.022	1.39 ± 0.16	1.44 ± 0.14	0.97 (active)
COc1ccc(Oc2coc3cc(OC(=O)c4ccc(Cl)c([N+](=O)[O-])c4)ccc3c2=O)cc1	0.82 ± 0.063	0.981 ± 0.052	1.08 ± 0.094	0.892 ± 0.048	1.29 ± 0.08	1.43 ± 0.14	1.02 (active)
Clc1cccc(C=Nc2ccc(N=Cc3cccc(Cl)c3Cl)cc2)c1Cl	0.979 ± 0.081	1.08 ± 0.07	1 ± 0.04	0.815 ± 0.059	1.05 ± 0.056	1.09 ± 0.12	1 (active)
CC1=C(C(=O)OC2CCCCC2)C(c2ccc(N(C)C)cc2)C2=C(CC(C)(C)CC2=O)N1 (stereo not given)	0.767 ± 0.12	0.697 ± 0.08	1.16 ± 0.1	0.843 ± 0.083	0.943 ± 0.071	1.04 ± 0.22	1 (active)
CCC(=O)Nc1ccc(S(=O)(=O)NCC2CCN(c3ncc(F)cn3)CC2)c(C)c1	1.06 ± 0.096	1.2 ± 0.096	1.04 ± 0.065	1.79 ± 0.1	1.21 ± 0.11	1.08 ± 0.093	0.986 (active)
CCN(CC)c1ccc(NC(=O)C(C)(C)C)cc1	0.969 ± 0.075	1.02 ± 0.075	0.98 ± 0.12	0.901 ± 0.074	1.22 ± 0.17	1.36 ± 0.25	1.04 (active)
O=C(NN=Cc1ccccc1C(F)(F)F)c1ccc(=O)[nH]n1	0.764 ± 0.062	0.877 ± 0.052	1.08 ± 0.098	0.964 ± 0.052	1.23 ± 0.08	1.28 ± 0.12	0.999 (active)
NC1CONC1=O (stereo not given)	1.25 ± 0.3	1.09 ± 0.11	1 ± 0.082	0.937 ± 0.033	1.2 ± 0.17	1.11 ± 0.12	0.991 (active)
CCS(=O)(=O)N1N=C(c2ccc(NS(C)(=O)=O)cc2)CC1c1ccccc1 (stereo not given)	0.947 ± 0.073	0.998 ± 0.078	1.12 ± 0.12	0.963 ± 0.034	1.29 ± 0.15	1.4 ± 0.23	1.02 (active)
CC(=O)N[C@@H](CS)C(=O)O	1.1 ± 0.082	1.05 ± 0.096	1.04 ± 0.052	0.931 ± 0.065	0.982 ± 0.076	1.04 ± 0.087	0.995 (active)
